High-throughput results (PubChem BioAssay)
Many of the other results were omitted from the sample, so hits are more common in it than they were.
PD-1 reverse act = reversal of PD-1 mediated T-cell inhibition; primary human CD4 T cells, PD-L1 beads, CellTiter-Glo 96 h; activation, % (no concentration beside the values); 29,000 tested, under 10 active; call rule not given here;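 further: 0% = median vehicle wells and 100% = positive control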
U2OS ROS induce = cancer cell ROS induction; AID 624156; 46,000 compounds, 2% hits; ROS induction (% of piperlongumine), % at 10 µM; U2OS ROS induction, H2DCF-DA fluorescence; in the data active means ROS induction above about 79%, passing the limit was not always enough;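 further: 0% = DMSO vehicle median and 100% = reference compound median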
NOMO-1 viab = STK33 inhibitor candidate reducing NOMO-1 cell viability. NOMO-1 AML viability, CellTiter-Glo luminescence, 72 h. inhibition, % (no concentration beside the values). 37,000 compounds, 7.5% hits; in the data active means inhibition above about 80%
An asterisk follows results filed as active; . = not tested or not shown.

SMILES	PD-1 reverse act	U2OS ROS induce	NOMO-1 viab
CCOC(=O)/C(=N/O)C1=NN=C(N)SC1	2	-18	-3
COc1ccccc1CC(=O)NCc1ccc(-c2cccs2)cc1	.	-8	.
O=C(Cn1cc(-c2ccccc2)nc1SCc1ccccc1)c1ccccc1	.	3	.
Cc1cccc(NC(=O)CN2C(=O)CC(C)S(=O)(=O)c3ccccc32)c1 (centres undefined)	.	-11	.
CC#CCc1cc2ccccc2c(=O)o1	-1	4	21
Cc1ccc(CSCCC(=O)N2CCN(c3cccc(C)c3C)CC2)cc1	.	-13	.
CCCCCC(=O)O[C@]1(C(C)=O)CCC2C3CCC4=CC(=O)CC[C@]4(C)C3CC[C@@]21C (some centres undefined)	.	71	110*
C[C@H](CO)N1C[C@H](C)[C@H](CN(C)Cc2ccc(C(=O)Nc3ccccc3N)cc2)Oc2c(NS(=O)(=O)c3ccc(F)cc3)cccc2C1=O	-1	38	133*
CCCc1c(Cc2c(F)cccc2Cl)c(=O)oc2cc(O)ccc12	-4	-16	120*
COc1ccc(NC(=O)Nc2ccc3c(c2)C(=O)N([C@@H](C)CO)C[C@@H](C)[C@@H](CN(C)Cc2ccncc2)O3)cc1	1	-14	22
C[C@@H]1CN([C@H](C)CO)C(=O)Cc2cc(NC(=O)Nc3ccc(C(F)(F)F)cc3)ccc2O[C@@H]1CN(C)Cc1ccc(-c2ccccc2)cc1	-1	8	114*
NNC(=O)Cc1csc2nc(-c3ccccc3)nn12	.	-1	.
COC(=O)c1ccc([C@@H]2C=C(C(=O)N3CCN(Cc4ccc5c(c4)OCO5)CC3)O[C@H](OCc3ccc(CO)cc3)C2)cc1	.	100*	.
O=C(CCCCCC(=O)N/N=C/c1ccc(O)c2ccccc12)NO	.	-24	.
Cc1nc2ccc(C(F)(F)F)cc2n1CCc1ccccc1	.	17	.
Cc1ccc(S(=O)(=O)Nc2ccc3c(c2)C(=O)N([C@H](C)CO)C[C@@H](C)[C@H](CN(C)Cc2ccc(-c4ccccc4)cc2)O3)cc1	-2	33	111*
C[C@@H]1CCCCO[C@@H](CN(C)C)[C@@H](C)CN([C@H](C)CO)C(=O)c2cc(NS(=O)(=O)c3ccc(F)cc3)ccc2O1	.	-5	9
COC(=O)C(CC#Cc1ccc2c(c1)[C@]1(C(=O)N2)[C@H](C(=O)N2CCc3cc(OC)c(OC)cc3C2)[C@H]2C(=O)O[C@H](c3ccccc3)[C@H](c3ccccc3)N2[C@@H]1c1ccccc1OCCO)C(=O)OC	.	24	.
C[C@H]1CN([C@@H](C)CO)C(=O)Cc2cc(NC(=O)CCCCCC(=O)Nc3ccccc3N)ccc2O[C@@H]1CN(C)Cc1ccc(-c2ccccc2)cc1	0	28	140*
Cc1c(C(=O)O)cc(-c2ccccc2)n1CCSCc1c(F)cccc1Cl	.	31	.
COc1ccc2cc3c(NC(=O)Cc4cccc(C(F)(F)F)c4)n[nH]c3nc2c1	.	1	.
COc1ccc(NC(=O)Nc2ccc3c(c2)CC(=O)N([C@H](C)CO)C[C@@H](C)[C@@H](CN(C)S(=O)(=O)c2ccc(OC)cc2)O3)cc1	.	-2	-14
C[C@@H]1CN([C@H](C)CO)C(=O)Cc2cc(NC(=O)Nc3ccc(C(F)(F)F)cc3)ccc2O[C@H]1CN(C)Cc1ccc(C(=O)Nc2ccccc2N)cc1	-1	-18	24
Cc1sc(-n2cccc2)c(C(=O)NC(C)CCc2ccccc2)c1C (centres undefined)	.	20	.
Cc1ccc(C(=O)/C=C/Nc2ccc(C(F)(F)F)cc2)cc1	1	-5	7
SMILES	PD-1 reverse act	U2OS ROS induce	NOMO-1 viab
Cn1c(SCc2cc(F)cc(F)c2)nnc1-c1ccc2nonc2c1	.	-3	.
CC(C)NC(=O)Nc1ccc2c(c1)CC(=O)N([C@H](C)CO)C[C@@H](C)[C@@H](CN(C)Cc1ccc(Oc3ccccc3)cc1)O2	-2	129*	56
C[C@@H]1CN([C@H](C)CO)C(=O)Cc2cc(NC(=O)c3ccncc3)ccc2O[C@H]1CN(C)Cc1ccc(Oc2ccccc2)cc1	-1	127*	31
C[C@H](CO)N1C[C@H](C)[C@H](CN(C)C(=O)Nc2ccc(F)cc2)Oc2ncc(-c3ccccc3)cc2C1=O	.	42	.
COc1ccccc1NC(=O)C(Cc1ccccc1)N1C(=O)C2C3c4ccccc4C(c4ccccc43)C2C1=O (centres undefined)	0	21	92*
COc1ccc(NC(=O)Nc2ccc3c(c2)CC(=O)N([C@@H](C)CO)C[C@H](C)[C@H](CN(C)Cc2ccc(-c4ccccc4)cc2)O3)cc1	-2	20	128*
CC1(C)CC(=O)C(C2C3=C(CC(C)(C)CC3=O)Oc3ccc(Br)cc32)C(=O)C1 (centres undefined)	.	-11	.
OC(CNCc1ccccc1)Cn1c2ccc(Cl)cc2c2cc(Cl)ccc21 (centres undefined)	.	4	.
CC(=O)Nc1ccc(NS(=O)(=O)c2ccc(C)cc2[N+](=O)[O-])cc1	0	-5	21
C=C1C(=O)O[C@@H]2C[C@H](C)C3C[C@H](O)[C@H](O)[C@@]3(C)C[C@H]12 (some centres undefined)	.	28	.
Cc1noc(C)c1NC(=O)Nc1ccc2c(c1)CC(=O)N([C@H](C)CO)C[C@@H](C)[C@@H](CN(C)Cc1ccc(-c3ccccc3)cc1)O2	-3	42	44
